From PubChem BioAssay (Tox21)
Inconclusive results are not listed. Active and inactive are the calls of the source. Unless noted, the call rests on the fitted dose curve; in most records, active means well fitted curve in the direction sought with a large enough effect in the repeat runs; inconclusive means weak or mixed curves; inactive means no such curve, though single readings can be large; an effect the other way counts as inactive or inconclusive.

Columns and labels:
[1] = target: Glucocorticoid receptor (Homo sapiens) (UniProt P04150); assay: qHTS assay to identify small molecule antagonists of the glucocorticoid receptor (GR) signaling pathway (AID 720692; active means well fitted inhibition curve with a large enough effect in the signal ratio in the repeat runs, not every such curve was filed as active; the % refers to the signal ratio; further: potency means the concentration at half of the fitted maximal effect); details: GR-bla HeLa, beta-lactamase FRET ratio, dexamethasone-stimulated, 18 h; series mostly up to 58.5 µM
Glucocorticoid receptor (Homo sapiens), sequence (P04150 whole entry, looked up): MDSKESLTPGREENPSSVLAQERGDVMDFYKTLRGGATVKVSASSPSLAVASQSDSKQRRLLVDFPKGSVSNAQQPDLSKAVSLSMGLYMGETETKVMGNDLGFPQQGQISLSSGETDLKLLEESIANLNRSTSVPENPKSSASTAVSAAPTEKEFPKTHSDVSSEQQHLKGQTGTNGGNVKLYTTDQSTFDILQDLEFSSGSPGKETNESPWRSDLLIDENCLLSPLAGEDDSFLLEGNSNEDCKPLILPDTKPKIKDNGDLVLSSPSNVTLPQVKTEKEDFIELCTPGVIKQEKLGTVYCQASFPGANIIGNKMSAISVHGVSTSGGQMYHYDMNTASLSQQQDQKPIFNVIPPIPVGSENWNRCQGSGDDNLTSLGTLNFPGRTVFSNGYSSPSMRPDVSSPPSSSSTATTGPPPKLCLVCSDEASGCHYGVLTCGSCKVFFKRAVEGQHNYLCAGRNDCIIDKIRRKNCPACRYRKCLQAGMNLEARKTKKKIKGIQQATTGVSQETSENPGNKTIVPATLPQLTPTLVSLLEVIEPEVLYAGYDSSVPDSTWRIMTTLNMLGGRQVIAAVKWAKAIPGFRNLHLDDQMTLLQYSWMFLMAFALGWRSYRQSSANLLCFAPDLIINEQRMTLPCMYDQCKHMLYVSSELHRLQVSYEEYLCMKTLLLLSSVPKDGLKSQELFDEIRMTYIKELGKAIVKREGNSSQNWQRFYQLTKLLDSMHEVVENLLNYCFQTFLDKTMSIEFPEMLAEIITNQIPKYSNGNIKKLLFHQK
Outline: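 Inhibition of glucocorticoid signalling is measured in HeLa cells with a GRE-controlled beta-lactamase reporter; cells are co-treated with compound and 5 nM dexamethasone (final) for 18 h before FRET substrate readout.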

[2] = target: Androgen receptor (Homo sapiens) (UniProt P10275); assay: qHTS assay to identify small molecule antagonists of the androgen receptor (AR) signaling pathway (AID 743035; active means well fitted inhibition curve with a large enough effect in the signal ratio in the repeat runs, not every such curve was filed as active; the % refers to the signal ratio; further: potency means the concentration at half of the fitted maximal effect); details: HEK293 AR-UAS-bla, R1881-stimulated, beta-lactamase FRET, 16 h; series mostly up to 58.5 µM
Androgen receptor (Homo sapiens), sequence (P10275 whole entry, looked up): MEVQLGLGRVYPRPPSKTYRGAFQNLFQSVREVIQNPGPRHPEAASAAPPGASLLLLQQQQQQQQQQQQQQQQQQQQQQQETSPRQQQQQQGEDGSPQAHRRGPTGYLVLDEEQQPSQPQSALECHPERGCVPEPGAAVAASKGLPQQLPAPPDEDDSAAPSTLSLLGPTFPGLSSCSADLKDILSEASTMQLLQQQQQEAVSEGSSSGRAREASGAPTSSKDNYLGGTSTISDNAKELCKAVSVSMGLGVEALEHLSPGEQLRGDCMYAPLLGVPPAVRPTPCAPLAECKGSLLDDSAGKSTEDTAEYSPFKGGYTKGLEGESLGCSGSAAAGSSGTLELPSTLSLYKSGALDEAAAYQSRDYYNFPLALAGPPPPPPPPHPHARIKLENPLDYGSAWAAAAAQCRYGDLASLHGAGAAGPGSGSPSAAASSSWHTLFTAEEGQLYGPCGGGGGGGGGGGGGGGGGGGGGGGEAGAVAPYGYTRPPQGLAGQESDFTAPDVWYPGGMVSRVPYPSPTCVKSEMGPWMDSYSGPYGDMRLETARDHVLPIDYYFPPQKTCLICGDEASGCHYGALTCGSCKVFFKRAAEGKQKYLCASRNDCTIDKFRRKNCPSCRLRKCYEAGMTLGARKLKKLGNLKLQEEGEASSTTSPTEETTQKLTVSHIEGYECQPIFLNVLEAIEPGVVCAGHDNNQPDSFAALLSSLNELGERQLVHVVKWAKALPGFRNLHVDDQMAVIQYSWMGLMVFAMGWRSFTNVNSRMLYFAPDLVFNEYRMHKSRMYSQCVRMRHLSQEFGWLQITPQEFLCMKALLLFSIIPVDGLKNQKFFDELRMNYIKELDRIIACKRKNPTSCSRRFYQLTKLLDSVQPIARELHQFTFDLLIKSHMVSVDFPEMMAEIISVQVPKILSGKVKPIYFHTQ
Outline: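 Beta-lactamase FRET read (2 h RT incubation with LiveBLAzer B/G) following 16 h of compound plus R1881 treatment of AR-UAS-bla HEK293 cells, which had been pre-incubated 4 h at 37C.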

[3] = target: Androgen receptor (Homo sapiens) (UniProt P10275); assay: qHTS assay to identify small molecule agonists of the androgen receptor (AR) signaling pathway (AID 743036; active means well fitted activation curve with a large enough effect in the signal ratio in the repeat runs, with a control signal flat, not every such curve was filed as active; the % refers to the signal ratio); details: HEK293 AR-UAS-bla GripTite, beta-lactamase FRET ratio, 16 h; series mostly up to 62.4 µM
Outline: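 HEK293 cells stably carrying a UAS-driven beta-lactamase reporter (GeneBLAzer AR-UAS-bla-GripTite) were plated at 2,000 cells/well, rested 4 h at 37C, then exposed to compounds in DMSO for 16 h. LiveBLAzer B/G FRET substrate was added for 2 h at room temperature; fluorescence read.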

[4] = target: Androgen receptor (Homo sapiens) (UniProt P10275); assay: qHTS assay to identify small molecule agonists of the androgen receptor (AR) signaling pathway using the MDA cell line (AID 743040; further: nearly all actives have a fitted effect of over 20% in size); details: MDA-kb2 AR-luc cells, MMTV luciferase, 16 h; series mostly up to 70.3 µM
Outline: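 Cells plated, 5 h at 37C/0% CO2; compound or DMSO pinned; 16 h at 37C; ONE-Glo added; luminescence measured after 30 min at room temperature. Reporter line: MDA-kb2 with MMTV-luciferase responsive to AR and GR.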

[5] = target: Androgen receptor (Homo sapiens) (UniProt P10275); assay: qHTS assay to identify small molecule antagonists of the androgen receptor (AR) signaling pathway using the MDA cell line (AID 743042; further: nearly all actives have a fitted effect of over 55% in size; further: potency means the concentration at half of the fitted maximal effect); details: MDA-kb2 AR-luc, MMTV luciferase, R1881 antagonist, 16 h; series mostly up to 70.3 µM
Outline: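 Antagonist mode: compounds plus R1881 agonist added to MDA-kb2 AR-luc cells, incubated 16 h at 37C. Luciferase reporter luminescence quantified, with multiplexed CellTiter-Fluor readout for cell viability.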

[6] = Caspase-3/7 induction in HepG2 cells by small molecules, qHTS assay (AID 1346978); details: HepG2 caspase-3/7 activation, Caspase-Glo luminescence, 17 h; series mostly up to 92.4 µM; further: nearly all actives have a fitted effect of over 15% in size
Outline: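 Caspase-3/7 induction was measured by Caspase-Glo 3/7 luminescence (30 min, room temperature) after a 17 hr compound exposure of wild-type HepG2 cells seeded at 2,000 per well and pre-incubated 5 hr.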

[7] = target: Acetylcholinesterase (Homo sapiens) (UniProt P22303); assay: Acetylcholinesterase (AChE) small molecule antagonists: colormetric cell-based qHTS assay (AID 1347395; calls by dose curve; further: nearly all actives have a fitted effect of over 30% in size; further: potency means the concentration at half of the fitted maximal effect); details: SH-SY5Y cells AChE activity, colorimetric (Ellman); series mostly up to 115 µM
Acetylcholinesterase (Homo sapiens), sequence (P22303 whole entry, looked up): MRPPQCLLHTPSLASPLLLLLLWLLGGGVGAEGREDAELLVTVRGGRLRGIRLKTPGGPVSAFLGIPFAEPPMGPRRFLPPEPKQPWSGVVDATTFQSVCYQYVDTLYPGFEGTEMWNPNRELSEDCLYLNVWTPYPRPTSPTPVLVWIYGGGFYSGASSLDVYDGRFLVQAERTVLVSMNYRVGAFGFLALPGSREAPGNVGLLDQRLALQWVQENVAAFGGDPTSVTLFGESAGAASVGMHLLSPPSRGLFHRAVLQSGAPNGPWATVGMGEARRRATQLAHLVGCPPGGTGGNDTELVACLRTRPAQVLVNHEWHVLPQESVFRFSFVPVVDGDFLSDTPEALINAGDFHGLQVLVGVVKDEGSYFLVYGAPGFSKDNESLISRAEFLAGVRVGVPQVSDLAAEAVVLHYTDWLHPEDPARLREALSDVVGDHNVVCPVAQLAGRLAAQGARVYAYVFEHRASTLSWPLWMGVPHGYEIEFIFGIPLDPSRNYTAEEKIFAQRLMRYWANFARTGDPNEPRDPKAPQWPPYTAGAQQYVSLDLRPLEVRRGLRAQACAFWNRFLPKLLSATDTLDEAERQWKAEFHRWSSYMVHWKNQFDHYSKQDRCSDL
Outline: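 SH-SY5Y cells, plated overnight at 37 C, were exposed to compounds for 30 min at 37 C and 5% CO2. Acetylthiocholine plus DTNB was then added, and thiocholine from endogenous AChE was quantified colorimetrically after 90 min at 37 C.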

[8] = target: Acetylcholinesterase (Homo sapiens) (UniProt P22303); assay: Acetylcholinesterase (AChE) small molecule antagonists: enzyme-based qHTS assay (AID 1347397; calls by dose curve; further: nearly all actives have a fitted effect of over 55% in size; further: potency means the concentration at half of the fitted maximal effect); details: Potency: AChE enzyme activity inhibition; outcome: AChE enzyme activity inhibition; series mostly up to 115 µM
Outline: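 rhAChE 50 mU/mL (dispensed) + cpd or DMSO, 30 min RT; add DTNB/acetylthiocholine cocktail, 10 min RT; colorimetric thiocholine readout. qHTS, 1536-well format.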

[9] = target: Acetylcholinesterase (Homo sapiens) (UniProt P22303); assay: Acetylcholinesterase (AChE) small molecule antagonists: fluorescence cell-based qHTS assay (AID 1347398; calls by dose curve; further: nearly all actives have a fitted effect of over 50% in size; further: potency means the concentration at half of the fitted maximal effect); details: SH-SY5Y cells; Potency: AChE activity; outcome: AChE activity; series mostly up to 115 µM
Outline: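 Read-out is Thiolite Green fluorescence at Ex/Em = 490/520 nm, formed by reaction with thiocholine released when cellular AChE in SH-SY5Y cells hydrolyzes acetylthiocholine. Compounds were preincubated 30 min at 37 C before substrate.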

[10] = target: Acetylcholinesterase (Homo sapiens) (UniProt P22303); assay: Acetylcholinesterase (AChE) small molecule antagonists: enzyme-based qHTS assay with human liver microsomes (AID 1347399; calls by dose curve; further: nearly all actives have a fitted effect of over 60% in size); details: Potency: qHTS inhibition; outcome: qHTS inhibition; series mostly up to 115 µM
Outline: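 Recombinant human AChE (50 mU/mL in the enzyme mix) and human liver microsomes (0.25 mg/mL final) were preincubated with compound and NADPH (0.25 mg/mL final) for 30 min at 37 C. Acetylthiocholine/DTNB was then added; thiocholine was read colorimetrically after 10 min at room temperature.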

[11] = target: Nuclear receptor subfamily 1 group I member 2 (Rattus norvegicus) (UniProt Q9R1A7); assay: Rat pregnane X receptor (rPXR) activation by small molecules, qHTS assay (AID 1346983); details: rPXR luciferase reporter cells, One-Glo luminescence, 24 h; max activation: stronger effect = higher value; further: nearly all actives have a fitted effect of over 20% in size; further: potency means the concentration at half of the fitted maximal effect
Nuclear receptor subfamily 1 group I member 2 (Rattus norvegicus), sequence (Q9R1A7 whole entry, looked up): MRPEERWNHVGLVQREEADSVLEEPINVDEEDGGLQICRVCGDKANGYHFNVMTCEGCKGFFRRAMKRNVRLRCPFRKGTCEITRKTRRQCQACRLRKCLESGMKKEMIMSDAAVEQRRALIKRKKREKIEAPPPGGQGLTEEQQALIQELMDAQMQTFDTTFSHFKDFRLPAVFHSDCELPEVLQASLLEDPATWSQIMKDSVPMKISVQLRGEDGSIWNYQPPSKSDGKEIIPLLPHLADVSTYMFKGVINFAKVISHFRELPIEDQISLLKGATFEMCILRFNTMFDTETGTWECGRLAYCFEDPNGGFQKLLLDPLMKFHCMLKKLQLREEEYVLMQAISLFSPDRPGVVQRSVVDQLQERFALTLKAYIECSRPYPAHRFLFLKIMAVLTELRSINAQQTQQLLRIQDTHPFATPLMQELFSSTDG
Outline: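 Luminescent readout (One-Glo luciferase, 30 min room temperature) followed 24 hr compound treatment at 37 C of rPXR cells plated 2,000 per well and preincubated 5hr; qHTS format with compounds delivered in DMSO.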

[12] = target: Nuclear receptor subfamily 1 group I member 2 (Homo sapiens) (UniProt O75469); assay: CYP3A4 induction through human pregnane X receptor (PXR) by small molecules, qHTS assay (AID 1346984); details: DPX-2 HepG2 PXR, CYP3A4-luciferin luminescence, 24 h; series mostly up to 46.1 µM; further: nearly all actives have a fitted effect of over 40% in size
Outline: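 Readings come from a luciferase reporter: DPX-2 cells, which are HepG2 cotransfected with PXR and a CYP3A4-promoter construct, were exposed to test compounds for 24 h at 37C before One-Glo detection.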

[13] = target: Nuclear receptor subfamily 1 group I member 2 (Homo sapiens) (UniProt O75469); assay: Human pregnane X receptor (PXR) activation by small molecules, qHTS assay (AID 1346985); details: DPX-2 HepG2 CYP3A4-luciferase, 24 h; series mostly up to 38.3 µM; further: nearly all actives have a fitted effect of over 40% in size; further: potency means the concentration at half of the fitted maximal effect
Outline: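 DPX-2 cells (HepG2 co-transfected with a PXR response element and a CYP3A4-promoter luciferase construct) were seeded at 2,000 per well, rested 5 hr at 37C, then exposed to DMSO-dissolved compounds for 24 hr. Activation was read as luciferase luminescence.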
On the % scale 0 is the no-effect control and ±100 the full control effect.

C[C@@H](N)C(=O)c1ccccc1
inactive: Potency [1] | Potency [2] | Potency [3] | Potency [4] | Potency [5]

COc1cc2c(cc1OC)[C@@H]1CC(=O)[C@@H](CC(C)C)CN1CC2
inactive: Potency [6] | Potency [7] | Potency [8] | Potency [9] | Potency [10]

Cc1ccccc1-n1c(C)nc2ccccc2c1=O
inactive: Potency [1] | max activation [11] 9.97% | Potency [12] | Potency [13]

CCCSc1cc(OC)c(CCN)cc1OC
inactive: Potency [1] | Potency [4] | Potency [5]
active: Potency [2] 6.55 µM

COC(=O)[C@]12CCC(C)(C)C[C@H]1[C@H]1C(=O)C=C3[C@@]4(C)C=C(C#N)C(=O)C(C)(C)[C@@H]4CC[C@@]3(C)[C@]1(C)CC2
active: Potency [5] 2.37 µM
inactive: Potency [4]

CC(=O)OO
inactive: max activation [11] -0.773% | Potency [12] | Potency [13]

C[C@@H]1[C@H](O)[C@@H](C)/C=C/C=C/CC/C=C/C=C/C=C/C=C/[C@H](O[C@H]2O[C@@H](C)[C@H](O)[C@@H](N)[C@H]2O)CC2O[C@](O)(C[C@@H](O)[C@H](O)CC[C@@H](O)C[C@@H](O)C[C@@H](O)CC(=O)O[C@H]1C)C[C@H](O)[C@H]2C(=O)O
inactive: Potency [2] | Potency [3] | Potency [4] | Potency [5]

CNC(=O)Oc1ccc2c(c1)[C@]1(C)CCN(C)[C@@H]1N2C
inactive: Potency [6]

Clc1cc(Cl)c(-c2c(Cl)c(Cl)cc(Cl)c2Cl)cc1Cl
inactive: Potency [6] | Potency [7] | Potency [8] | Potency [9] | Potency [10]

CCCCNC(C)(C)[P+](=O)O
inactive: Potency [2] | Potency [3] | Potency [4] | Potency [5]

C[C@]12CCC(=O)C[C@@H]1CC[C@@H]1[C@@H]2CC[C@@]2(C)[C@H]1CC[C@]2(C)O
active: Potency [1] 8.49 µM

COC(=O)[C@@H]1[C@H]2CC[C@@H](C[C@H]1OC(=O)c1ccccc1)N2C
inactive: Potency [2] | Potency [3] | Potency [4] | Potency [5] | Potency [12] | Potency [13]

COc1ccc(-c2nc3ccc(C4=NNC(=O)CC4C)cc3[nH]2)cc1 (stereo not drawn)
inactive: Potency [7] | Potency [8]

O=C(OCCN1CCCCC1)C(O)(c1ccccc1)c1ccccc1
inactive: max activation [11] -1.73% | Potency [12] | Potency [13]

CN(C)[C@H](Cc1ccccc1)c1ccccc1
inactive: max activation [11] 0.224% | Potency [12] | Potency [13]

C=C[C@H]1CN2CC[C@H]1C[C@H]2[C@H](OC(=O)OCC)c1ccnc2ccc(OC)cc12
inactive: Potency [1] | Potency [12]

CN1c2ccccc2C(NCCCCCCC(=O)O)c2ccc(Cl)cc2S1(=O)=O (stereo not drawn)
inactive: max activation [11] -2.51%
active: Potency [13] 7.94 µM

O=C1c2c(O)ccc([N+](=O)[O-])c2C(=O)c2c([N+](=O)[O-])ccc(O)c21
active: Potency [7] 0.789 µM | Potency [8] 25 µM | Potency [9] 8.86 µM

COc1ccc2c3c1O[C@H]1C(=O)CC[C@H]4[C@@H](C2)N(C)CC[C@]314
inactive: max activation [11] -2.81% | Potency [12] | Potency [13]

C[C@H]1CC[C@]2(NC1)O[C@H]1C[C@H]3[C@@H]4CC[C@H]5C[C@@H](O)CC[C@]5(C)[C@H]4CC[C@]3(C)[C@H]1[C@@H]2C
inactive: max activation [11] 11.8% | Potency [12] | Potency [13]

CCC1(c2ccccc2)C(=O)NC(=O)N(C)C1=O (stereo not drawn)
inactive: Potency [1] | Potency [13]

CN1CCCC(=C(c2cccs2)c2cccs2)C1
inactive: Potency [2] | Potency [3] | Potency [4] | Potency [5] | max activation [11] -1% | Potency [12] | Potency [13]

C=CCC1(C(C)CCC)C(=O)N=C(S)NC1=O (stereo not drawn)
inactive: Potency [1] | Potency [3] | Potency [4] | Potency [5] | max activation [11] -2.22%

C/C(=C\c1csc(C)n1)[C@@H]1C[C@@H]2O[C@]2(C)CCC[C@H](C)[C@H](O)[C@@H](C)C(=O)C(C)(C)[C@@H](O)CC(=O)O1
active: Potency [2] 0.0239 µM | Potency [11] 10 µM | Potency [13] 7.94 µM
inactive: Potency [4] | Potency [5] | Potency [12]

O=C1CN(O)C(c2ccccc2)=c2cc(Cl)ccc2=N1
inactive: Potency [1] | Potency [2] | Potency [3] | Potency [4] | Potency [5] | max activation [11] -6.23% | Potency [12] | Potency [13]
